According to PubChem BioAssay AID1159580 (chemical genetic matrix, 2015):
In all, about 5,500 compounds went through this assay and about 2,000 (36%) were called active. About 18% were inconclusive and are not listed. Cut-off read from the data, not from the text of the source: active = normalized growth mostly below about 0.91 (no sharp cut-off); inconclusive = no clear call, values can overlap the other calls; inactive = mostly above about 0.92. The list shows a part of the results.

Assay: chemical genetic growth profiling, strain panel (AID 1159580);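 note: tested at 20 µM; growth read once vehicle control cultures reached saturation at 30 °C; 1 = growth at the plate median or of vehicle wells; lower values mean less growth of the strain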
Conditions: growth OD

Measured: normalized growth

O=C(CCBr)N1CCN(C(=O)CCBr)CC1
inactive: S. cerevisiae deletion strains, locus YJR066W, strain TOR1, active compounds read low 0.961 | S. cerevisiae deletion strains, locus YKL009W, strain mrt4, active compounds read low 0.993 | S. cerevisiae deletion strains, locus YKL068W, active compounds read low 1 | S. cerevisiae deletion strains, locus YKL085W, strain MDH1 (second series), active compounds read low 1.01 | S. cerevisiae deletion strains, locus YKL085W, strain MDH1, active compounds read low 1.01 | S. cerevisiae deletion strains, locus YKL160W, strain elf1, active compounds read low 1.03 | S. cerevisiae deletion strains, locus YKL190W, strain CNB1, active compounds read low 1 | S. cerevisiae deletion strains, locus YKR001C, strain vps1, active compounds read low 0.997 | S. cerevisiae deletion strains, locus YKR026C, strain gcn3, active compounds read low 1.01 | S. cerevisiae deletion strains, locus YKR091W, strain srl3, active compounds read low 1.01 | S. cerevisiae deletion strains, locus YLL001W, strain dnm1, active compounds read low 1.01 | S. cerevisiae deletion strains, locus YLL026W, active compounds read low 1.01 | S. cerevisiae deletion strains, locus YLL041C, strain sdh2, active compounds read low 1.01 | S. cerevisiae deletion strains, locus YLR027C, strain aat2, active compounds read low 1.02 | S. cerevisiae deletion strains, locus YLR039C, strain RIC1, active compounds read low 1 | S. cerevisiae deletion strains, locus YLR058C, strain SHM2, active compounds read low 1.01 | S. cerevisiae deletion strains, locus YLR102C, strain apc9, active compounds read low 0.991 | S. cerevisiae deletion strains, locus YLR113W, strain HOG1, active compounds read low 0.979 | S. cerevisiae deletion strains, locus YLR221C, strain rsa3, active compounds read low 1.01 | S. cerevisiae deletion strains, locus YLR258W, strain gsy2, active compounds read low 1.02 | S. cerevisiae deletion strains, locus YLR262C, strain YPT6 (second series), active compounds read low 1.03 | S. cerevisiae deletion strains, locus YLR262C, strain YPT6, active compounds read low 1.02 | S. cerevisiae deletion strains, locus YLR268W, strain sec22, active compounds read low 1 | S. cerevisiae deletion strains, locus YLR320W, strain mms22, active compounds read low 1.03 | S. cerevisiae deletion strains, locus YLR330W, strain CHS5, active compounds read low 1.01 | S. cerevisiae deletion strains, locus YLR342W, strain FKS1 (second series), active compounds read low 1 | S. cerevisiae deletion strains, locus YLR342W, strain FKS1, active compounds read low 1.02 | S. cerevisiae deletion strains, locus YLR357W, strain rsc2, active compounds read low 1 | S. cerevisiae deletion strains, locus YLR370C, strain arc18, active compounds read low 1.02 | S. cerevisiae deletion strains, locus YLR371W, strain rom2, active compounds read low 0.991 | S. cerevisiae deletion strains, locus YLR384C, strain iki3, active compounds read low 1.02 | S. cerevisiae deletion strains, locus YLR418C, strain cdc73, active compounds read low 1.01 | S. cerevisiae deletion strains, locus YML016C, strain PPZ1, active compounds read low 1.01 | S. cerevisiae deletion strains, locus YML032C, strain rad52, active compounds read low 1 | S. cerevisiae deletion strains, locus YML120C, strain ndi1, active compounds read low 1.02 | S. cerevisiae deletion strains, locus YML124C, strain tub3, active compounds read low 0.991 | S. cerevisiae deletion strains, locus YMR058W, strain fet3, active compounds read low 1.01 | S. cerevisiae deletion strains, locus YMR078C, strain ctf18, active compounds read low 1.01 | S. cerevisiae deletion strains, locus YMR125W, strain sto1, active compounds read low 1.03 | S. cerevisiae deletion strains, locus YMR129W, active compounds read low 1.02 | S. cerevisiae deletion strains, locus YMR205C, strain PFK2, active compounds read low 1.03 | S. cerevisiae deletion strains, locus YMR223W, strain ubp8, active compounds read low 0.999 | S. cerevisiae deletion strains, locus YMR231W, strain pep5, active compounds read low 1.03 | S. cerevisiae deletion strains, locus YMR307W, strain GAS1, active compounds read low 0.993 | S. cerevisiae deletion strains, locus YNL067W, strain RPL9B, active compounds read low 1.01 | S. cerevisiae deletion strains, locus YNL071W, strain lat1, active compounds read low 1.02 | S. cerevisiae deletion strains, locus YNL128W, strain TEP1, active compounds read low 1.01 | S. cerevisiae deletion strains, locus YNL153C, strain GIM3, active compounds read low 1.02 | S. cerevisiae deletion strains, locus YNL183C, strain NPR1, active compounds read low 0.936 | S. cerevisiae deletion strains, locus YNL209W, strain ssb2, active compounds read low 1.02 | S. cerevisiae deletion strains, locus YNL233W, strain BNI4, active compounds read low 1 | S. cerevisiae deletion strains, locus YNL248C, strain rpa49, active compounds read low 1.01 | S. cerevisiae deletion strains, locus YNL250W, strain rad50, active compounds read low 1.01 | S. cerevisiae deletion strains, locus YNL271C, strain bni1, active compounds read low 0.999 | S. cerevisiae deletion strains, locus YNL298W, strain CLA4, active compounds read low 1.01 | S. cerevisiae deletion strains, locus YNL307C, strain MCK1, active compounds read low 0.997 | S. cerevisiae deletion strains, locus YNL322C, strain KRE1 (second series), active compounds read low 1.01 | S. cerevisiae deletion strains, locus YNL322C, strain KRE1, active compounds read low 1.01 | S. cerevisiae deletion strains, locus YNR049C, strain mso1, active compounds read low 1.01 | S. cerevisiae deletion strains, locus YNR052C, strain pop2, active compounds read low 1 | S. cerevisiae deletion strains, locus YOL006C, strain TOP1, active compounds read low 1.02 | S. cerevisiae deletion strains, locus YOL012C, strain htz1 0.666 | S. cerevisiae deletion strains, locus YOL147C, strain pex11, active compounds read low 0.998 | S. cerevisiae deletion strains, locus YOR001W, strain rrp6, active compounds read low 1.01 | S. cerevisiae deletion strains, locus YOR061W, strain CKA2, active compounds read low 1.01 | S. cerevisiae deletion strains, locus YOR069W, strain VPS5, active compounds read low 1.01 | S. cerevisiae deletion strains, locus YOR070C, strain gyp1, active compounds read low 1.02 | S. cerevisiae deletion strains, locus YOR080W, strain dia2, active compounds read low 1.02 | S. cerevisiae deletion strains, locus YOR083W, strain WHI5, active compounds read low 1.02 | S. cerevisiae deletion strains, locus YOR106W, strain vam3, active compounds read low 1.02 | S. cerevisiae deletion strains, locus YOR136W, strain idh2, active compounds read low 0.998 | S. cerevisiae deletion strains, locus YOR144C, strain elg1, active compounds read low 0.993 | S. cerevisiae deletion strains, locus YOR184W, strain ser1, active compounds read low 0.998 | S. cerevisiae deletion strains, locus YOR231W, strain MKK1, active compounds read low 0.985 | S. cerevisiae deletion strains, locus YOR265W, strain rbl2, active compounds read low 1.01 | S. cerevisiae deletion strains, locus YOR270C, strain vph1, active compounds read low 1.08 | S. cerevisiae deletion strains, locus YOR290C, strain snf2, active compounds read low 1 | S. cerevisiae deletion strains, locus YOR316C, strain cot1, active compounds read low 0.999 | S. cerevisiae deletion strains, locus YPL051W, strain arl3, active compounds read low 1.02 | S. cerevisiae deletion strains, locus YPL078C, strain atp4, active compounds read low 1.01 | S. cerevisiae deletion strains, locus YPL106C, strain sse1, active compounds read low 1.03 | S. cerevisiae deletion strains, locus YPL240C, strain hsp82, active compounds read low 1.02 | S. cerevisiae deletion strains, locus YPL241C, strain CIN2, active compounds read low 1.01 | S. cerevisiae deletion strains, locus YPL256C, strain CLN2, active compounds read low 0.996 | S. cerevisiae deletion strains, locus YPR119W, strain clb2, active compounds read low 0.994 | S. cerevisiae deletion strains, locus YPR141C, strain kar3, active compounds read low 0.992 | S. cerevisiae deletion strains, locus YPR163C, strain tif3, active compounds read low 0.994 | S. cerevisiae deletion strains, locus YPR167C, strain met16, active compounds read low 1.01 | S. cerevisiae deletion strains, strain wtn01, active compounds read low 0.989 | S. cerevisiae strains, strain wild type, active compounds read low 1.01
